Source: PubChem BioAssay (NCI)
This is part of a sample that, as a whole, favours compounds with a hit. Of some 83,000 tested, about 20% had one in any assay.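 Interpretation: 100, growth as untreated; towards 0, rising growth inhibition; 0, no net growth; 0 to -100, cell death. Compounds scoring below 10 were considered active.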 Values without a mark were called inactive. The source made the active and inactive calls.

system: HL-60(TB) leukemia; assay: NCI-60 one-dose screen, 48 h (100 = growth as untreated, 0 = no growth, -100 = all killed); details: 10 µM unless noted

Structure (SMILES) | growth
COc1cc(OC)c(C(=O)/C=C/c2cc3c(cc2OCc2ccccc2)OC(C)(C)CC3)cc1CC=C(C)C | -28.5% (active)
CCN(C(=O)c1cc2ncccc2[nH]1)[C@H]1CCC[C@@H](NCc2cccc(F)c2)C1 | 130%
CN(C)c1ccc(/C=C(\C#N)c2nc3ccccc3c(=O)[nH]2)cc1 | 108%
Clc1nc(Cl)c2ncn(CC3(Cn4cnc5c(Cl)nc(Cl)nc54)COC3)c2n1 | -75.5% (active)
Oc1c(I)cc(I)cc1CN(Cc1ccccn1)Cc1ccccn1 | 2.58% (active)
COc1ccc(Nc2nn3c(SCC(=O)c4ccc(C)cc4)nnc3s2)cc1 | 86%
CC1(C)C=CC[C@]2(C)[C@H]3CC[C@@H]4[C@H]5[C@H](C(=O)/C=C/c6cccnc6)CC[C@]5(CO)CC[C@@]4(C)[C@]3(C)CC[C@@H]12 | -29.2% (active)
COc1cc(C(=O)OCCCCCCCCCCC[P+](c2ccccc2)(c2ccccc2)c2ccccc2)ccc1O | -56% (active)
COc1cc2c(cc1OC)C(=O)C(Br)CC2 (stereo not given) | 27.3%
CC(C)CCSc1nc(Nc2ccccc2)c(C#N)c(-c2ccccc2)n1 | 76.5%
COc1ccc(-c2ccc(-c3ccc(-c4ccc(C(=N)N)cc4)s3)s2)cc1OC | 99.1%
O=c1[nH]c(=O)[nH]c(=S)[nH]1 | 102%
S=c1[nH]c(=S)c2c(-c3ccccc3)c(-c3ccccc3)oc2[nH]1 | 94.9%
C=C1CC2(OC1=O)C(=O)Nc1ccccc12 (stereo not given) | 31.6%
N#Cc1ccc(C2C3=C(CCCC3=O)OC3=C2C(=O)c2ccccc2C3=O)cc1 (stereo not given) | -21.4% (active)
CCSc1ccc([C@@H]2[C@@H](N)C(=O)N2c2cc(OC)c(OC)c(OC)c2)cc1 | -40.5% (active)
OC(COc1cccc2ccccc12)CN1CCN(c2ccccc2)CC1 (stereo not given) | 90.9%
O=C(NCc1cccnc1)c1cc(-c2csc3c(=O)cc(N4CCOCC4)oc23)cc2c1OCCO2 | -35.1% (active)
COc1ccc(-c2cc(C(=O)N=Nc3c(O)[nH]c4ccc(Br)cc34)no2)cc1 | 95.1%
CC(C)(C)C(=O)CCCCCCCC/C=C/CCCC(O)c1ccco1 (stereo not given) | 75%

Structure (SMILES) | growth
O=C(C1=Cc2cc3ccccc3n2Cc2cnnn21)c1ccc(F)cc1 | 98%
C=C(CC(=O)OC)C(C)=O | 95.8%
C=C(CN1CCN(c2cccc(C(F)(F)F)n2)CC1)c1ccc(C(=O)Nc2ccccc2N)cc1 | -27.4% (active)
c1ccc(CO[C@H]2CO[C@H]3[C@@H]2OC[C@@H]3Oc2ccc(Nc3ncnc4ccsc34)cc2)cc1 | 75.7%
CCOC(=O)c1ccc2c(c1)c1c(C)c3cccnc3c(C)c1n2C | 77.4%
CC1(C)CCC(C)(C)NC(=S)N1 | 89.3%
Cc1[nH]n(C(N)=S)c(=O)c1N=Nc1ccc(F)c(Cl)c1 | 90.6%
Nc1ccc(/C=N/Nc2ccnc3c(O)cccc23)c2cccnc12 | 17.9%
CC(=O)O.CC(=O)O.O.[Fe] | 114%
C=CCOC1=CC(=O)c2ccccc2C1=O | 41.6%
Nc1ncc(-c2ccc3ncnc(Nc4cncc(Cl)c4)c3c2)cn1 | 92.5%
CN(C)S(=O)(=O)c1ccc(S(=O)(=O)Nc2cccc(Cl)c2N2CCCCC2)cc1 | 76.7%
CCN1CCCC1CNC(=O)c1ncc(-c2ccc(C(F)(F)F)cc2)c(NC2CCCCCC2)n1 (stereo not given) | 65.9%
Cn1cnc([N+](=O)[O-])c1/C=C1\Oc2ccc(Cl)cc2C1=O | 60%
Clc1ccc(C2=NN[C@H](c3cn(-c4ccccc4)nc3-c3ccccc3)C2)cc1 | 100%
CC1=CC(c2ccco2)=C2C(N)=NNC2N1 (stereo not given) | 106%
COc1ccc(-c2cc(-c3ccc(Nc4ccnc5cc(Cl)ccc45)cc3)nc(N3CCOCC3)n2)cc1 | 7.25% (active)
CCCCCCCCCCCCCCCC1=NCCN1 | -15.6% (active)
COc1ccc(C(=O)c2cc3c(N)c(C(=O)Nc4cccc5ccccc45)sc3nc2C)cc1 | -49% (active)
O=C(Nc1cccc(Cl)c1)Oc1c(Cl)c(Cl)c(Cl)c(Cl)c1Cl | 101%
